Screens as filed in PubChem.
TRb SRC2 PPI – disrupts binding of human TR beta to SRC2; P10828; TRbeta-SRC2 peptide binding, fluorescence polarization; receptor liganded with 1 µM T3; Potency, µM (series often up to 106 µM), for inactives: top-dose activity change, negative = inhibition, usual class: inhibitors; 280,000 tested, 0.065% active; AID 1469;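 also: potency is read from the fitted curve at half-maximal effect; plate controls were bound peptide for no effect and peptide without receptor for full effect; nearly all actives have a fitted effect of over 50% in size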
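TRb LBD 0.6 uM + Texas Red SRC2 peptide 20 nM, 1 uM T3, Tris buffer w/ 5% DMSO; compound pinned, 5 h RT; FP read ex 555/em 632; normalized to unbound and bound controls.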
TexasRed fluor – alters Texas Red total fluorescence, flagging assay interference; TRb/SRC2 Texas Red total fluorescence interference; Potency, µM (top dose mostly 106 µM), for inactives: at the top dose fluorescence change, negative = quenching; 280,000 tested, 0.29% active; active = well fitted curve in either direction with a large enough effect; inconclusive = small, poorly fitted or top-dose-only effect; also: potency is read from the fitted curve at half-maximal effect; % is scaled to controls: 0 for no effect and ±100 for the full control effect
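Human TRβ ligand-binding domain (0.6 uM) and Texas Red SRC2 peptide (20 nM) in Tris buffer with 1 uM T3 and 5% DMSO were incubated with pinned compound for 5 hr at ambient temperature. Total fluorescence was computed as S + 2P (555/632 nm).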
CBFb-RUNX1 inh – CBF-beta/RUNX1 interaction disruption; Q01196+Q13951; Potency, µM (highest dose often 59.8 µM), for inactives: at the top dose activity, negative = inhibition, most hits filed as inhibitors; 230,000 tested, under 10 active; AlphaScreen CBFb-His/RUNX1-biotin binding, biochemical; AID 1477; also: % of control where 0% means no effect
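Proteins preincubated together for 20 min at RT before compound addition; 15 min later, nickel and streptavidin beads were added and left 90 min prior to AlphaScreen measurement.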
Epigenetic reg – derepresses silenced GFP reporter in murine cells. 280,000 tested, 0.2% active. Potency, µM (top dose mostly 53.9 µM), without a hit: at the highest dose GFP activation, most hits filed as activators. murine LDR cells, GFP reporter derepression, 30 h; also: potency is read from the fitted curve at half-maximal effect; % of control where 0% means no effect; nearly all actives have a fitted effect of over 60% in size
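GFP-positive cell count by laser-scanning cytometry (objects 20–120 um) after 30 h, 37 C compound exposure of murine LDR cells; reporter is CMV-GFP integrated at a silenced locus, inducible by HDAC or DNMT inhibitors.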
RGS12 GoLoco inh-1 – inhibitors of human Gai1-RGS12 GoLoco interaction (red fluorophore); 230,000 tested, 0.44% active; Gai1:RGS12 GoLoco peptide FP, rhodamine, 10 min; AID 880; Potency, µM (titrated, usually from 61.6 µM), for the others: at the top dose activity, negative = inhibition, actives largely listed as inhibitors; P63096; active = well fitted inhibition curve with a large enough effect, not every such curve was filed as active; inactive = no such curve, though single readings can be large or run the other way; also: potency is read from the fitted curve at half-maximal effect; % is scaled to controls: 0 for no effect and ±100 for the full control effect; nearly all actives have a fitted effect of over 30% in size
Target sequence (P63096 whole entry, looked up): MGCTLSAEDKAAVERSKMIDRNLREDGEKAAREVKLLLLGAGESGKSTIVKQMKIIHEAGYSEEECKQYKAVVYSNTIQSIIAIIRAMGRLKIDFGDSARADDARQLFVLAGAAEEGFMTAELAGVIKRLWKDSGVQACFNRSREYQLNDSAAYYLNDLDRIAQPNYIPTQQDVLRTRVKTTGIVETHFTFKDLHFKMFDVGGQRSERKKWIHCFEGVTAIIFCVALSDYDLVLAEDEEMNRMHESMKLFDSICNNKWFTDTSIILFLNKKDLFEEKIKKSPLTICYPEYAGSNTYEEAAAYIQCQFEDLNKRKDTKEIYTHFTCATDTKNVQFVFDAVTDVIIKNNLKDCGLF
RGS12 GoLoco inh-2 – disrupts Gai1 binding to human RGS12 GoLoco peptide | 110 tested, 50% active | Gai1/rhodamine-RGS12 GoLoco peptide fluorescence polarization | Potency, µM (top dose mostly 57.1 µM), without a hit: at the top dose activity, negative = inhibition, actives largely listed as inhibitors | shares compounds with RGS12 GoLoco inh-1 | AID 2390
HCC4017 viab – reduces HCC4017 lung cancer cell viability among epigenetic modulators | shares compounds with Epigenetic reg | Potency, µM (series often up to 46.1 µM), without a hit: at the top dose activity change, negative = cytotoxicity, most hits filed as cytotoxic | HCC4017 NSCLC viability, CellTiter-Glo ATP luminescence, 72 h | 45 tested, 30% active
H358 viab – reduces H358 lung cancer cell viability among epigenetic modulators. H358 NSCLC viability, ATP luminescence, 72 h. 45 tested, 30% active. shares compounds with Epigenetic reg. Potency, µM (top dose mostly 46.1 µM), for inactives: at the top dose activity change, negative = viability loss, actives largely listed as cytotoxic
An asterisk follows results filed as active; ? = inconclusive; . = no result shown; [ ] = another dose, or the depositor's remark. Rows were chosen to be rich in hits. Some 0.71% of all compounds tested hit in one or more screens of this group. Unless noted, calls follow the shape of the dose curve; as a rule, active = well fitted curve in the direction sought with a large enough effect; inconclusive = small, poorly fitted or top-dose-only effect, or another doubt; inactive = no such curve, though single readings can be large; an effect the other way counts as inactive or inconclusive.

SMILES	TRb SRC2 PPI	TexasRed fluor	CBFb-RUNX1 inh	Epigenetic reg	RGS12 GoLoco inh-1	RGS12 GoLoco inh-2	others
C[N+]12CCC(CC1)C(=C(c1ccccc1)c1ccccc1)C2	0%	-8%	2%	2%	11µM*	14µM*
C/C(=N\Nc1ccccc1)c1c(O)n(-c2ccccc2)c(=O)[nH]c1=O	-5%	-1%	0%	0%	9%	.
CN1CSC(=S)N(C)C1	-11%	-3%	7%	8.9µM*	2%	.	HCC4017 viab=?;H358 viab=?
C[N+]12CCC(CC1)C(C(O)(c1ccccc1)c1cccs1)C2 (configuration not stated)	1%	-2%	8%	-4%	3.5µM*	25µM*
C/C(=N\Nc1ccccc1)c1c(O)n(Cc2ccccc2)c(=O)[nH]c1=O	-17%[53 µM]	0.071µM*[quencher]	-2%	0%	3%	.
CCCC[N+]12CCC(CC1)C(Cc1ccccc1)C2 (configuration not stated)	2%	-2%	3%	0%	2%	4%
CN(N=O)c1cc(O)ccc1O	?	13µM*[quencher]	.	-2%	5.6µM*	?
CCn1c(C)[n+](CC(O)COCC2CC=CCC2)c2ccccc21 (configuration not stated)	-12%	0%	-2%	-4%	2.2µM*	14µM*
[Cl][Sn]([c]1ccccc1)([c]1ccccc1)[c]1ccccc1	1%[201 µM]	0%[201 µM]	.	.	.	.
CCCCC/C=C\C/C=C\C/C=C\C/C=C\CCCC(=O)N(Cc1ccc(O)c(Cl)c1)Cc1ccc(O)c(Cl)c1	8%	3%	10%	-5%	40µM*	.
CS(=O)(=O)c1cc(C(F)(F)F)ccc1C(=O)c1cnoc1C1CC1	1%[201 µM]	-13%[201 µM]	.	.	.	.
C/C(=N\NC(=O)Nc1cc(F)cc(F)c1)c1ncccc1C(=O)O	2%[201 µM]	-2%[201 µM]	.	.	.	.
Cc1cccc(OCC(=O)N2CCN(Cc3cccnc3)CC2)c1	0%	2%	-3%	1%	-4%	.
CCN(CC)C(=O)N[C@H]1C[C@@H]2c3cccc4[nH]cc(c34)C[C@H]2N(C)C1	-5%	-3%	9%	0%	-4%	.
CCOC(=O)C(C)OC(=O)c1cc(Oc2ccc(C(F)(F)F)cc2Cl)ccc1[N+](=O)[O-] (configuration not stated)	-6%[201 µM]	0%[201 µM]	.	.	.	.
O=C1NC(=O)N(c2ccc3c(c2)OCO3)C(=O)/C1=C/c1cccs1	-4%	5%	-24%	22µM*	31%	.
